Test results: PubChem BioAssay (NCATS)
Inconclusive results are not listed. Activity calls are given as the source filed them. Calls follow the shape of the dose curve; as a rule, active = well fitted curve in the direction sought with a large enough effect; inconclusive = small, poorly fitted or top-dose-only effect, or another doubt; inactive = no such curve, though single readings can be large; an effect the other way counts as inactive or inconclusive.

How the values were obtained:
[1] = molecular target: Calcium and integrin-binding protein 1 (Homo sapiens) (UniProt Q99828); experiment: Primary qHTS for Identification of Calcium Integrin Binding Protein 1 (CIB1) Competitor (AID 1508620);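 also: GST tagged CIB1 binding a fluorescein labelled alphaIIb integrin peptide tracer; top concentration of the series differs between compounds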
Chain of Calcium and integrin-binding protein 1 (Homo sapiens) (Q99828 whole entry, looked up): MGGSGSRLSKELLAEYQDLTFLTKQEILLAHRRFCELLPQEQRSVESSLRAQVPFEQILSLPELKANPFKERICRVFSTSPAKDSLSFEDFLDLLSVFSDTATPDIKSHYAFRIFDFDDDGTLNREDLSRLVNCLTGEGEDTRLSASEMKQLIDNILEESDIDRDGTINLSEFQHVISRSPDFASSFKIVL
In short: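 Fluorescence polarization competition: CIB1-GST (1 uM final) preincubated with compound 15 min at room temperature, then FITC-labeled alphaIIb peptide (100 nM final) added for another 15 min. Polarization read at Ex 480/Em 540.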

[2] = Primary qHTS for inhibitors of nuclear receptor binding SET domain protein 2 (NSD2) in an isogenic RCH-ACV NSD2 p.E1099K mutant (9B) (AID 1645876); also: nearly all actives have a fitted effect of over 70% in size
[3] = Primary qHTS for inhibitors of nuclear receptor binding SET domain protein 2 (NSD2) in an RCH-ACV wild type WT cells (2C) (AID 1645877); also: nearly all actives have a fitted effect of over 70% in size
% is scaled to controls: 0 for no effect and ±100 for the full control effect.

CC1(C)CC[C@]2(C(=O)O[C@@H]3O[C@H](CO)[C@@H](O)[C@H](O)[C@H]3O)CC[C@]3(C)C(=CCC4[C@@]5(C)C[C@H](O)[C@H](O[C@@H]6O[C@H](C(=O)O)[C@@H](O)[C@H](O)[C@H]6O)[C@@](C)(CO)C5CC[C@]43C)C2C1 (stereo partly drawn)
inactive: activity change, negative = inhibition [1] 0.901% [at 12.4 µM] | activity change, negative = viability loss [2] -12.9% [at 9.23 µM] | activity change, negative = cell killing [3] -7.01% [at 9.23 µM]

Cc1occc(=O)c1O[C@@H]1O[C@H](CO[C@@H]2OC[C@](O)(CO)[C@H]2O)[C@@H](O)[C@H](O)[C@H]1O
inactive: Potency [1] | Potency [2] | Potency [3]

C[C@]1(OC(=O)/C=C/c2ccc(O)cc2)C[C@@H](O)[C@]2(O)C=CO[C@@H](O[C@@H]3O[C@H](CO)[C@@H](O)[C@H](O)[C@H]3O)C12 (stereo partly drawn)
inactive: Potency [1] | Potency [2] | Potency [3]

C=C1C(OC(C)=O)CCC2(C)CCC(C(C)(C)O)CC12 (stereo not drawn)
inactive: Potency [1] | Potency [2] | Potency [3]

C[C@@H]1CC[C@]2(C(=O)O[C@@H]3O[C@H](CO[C@@H]4O[C@H](CO)[C@@H](O[C@@H]5O[C@@H](C)[C@H](O)[C@@H](O)[C@H]5O)[C@H](O)[C@H]4O)[C@@H](O)[C@H](O)[C@H]3O)CC[C@]3(C)C(=CCC4[C@@]5(C)C[C@@H](O)[C@H](O)[C@@](C)(CO)C5CC[C@]43C)C2[C@H]1C (stereo partly drawn)
inactive: Potency [1] | outcome [2] inactive [at 9.23 µM] | outcome [3] inactive [at 9.23 µM]

O=C(OCc1ccccc1O[C@@H]1O[C@H](CO)[C@@H](O)[C@H](O)[C@H]1O)C1(O)C=CCCC1O (stereo partly drawn)
inactive: Potency [1] | Potency [2] | Potency [3]

COc1ccc(C2(O)c3ccccc3NC(=O)C2OC)cc1 (stereo not drawn)
inactive: Potency [1] | Potency [2] | Potency [3]

CO[C@@H]1[C@]2(O)C(=O)N3/C=C\C(C)(C)c4[nH]c5ccccc5c4/C=C\3C(=O)N2[C@]23[C@H](CO)C(C)(C)N2c2ccccc2[C@]13O
inactive: Potency [1] | Potency [2] | Potency [3]

CC1(C)CC[C@]2(C(=O)OC3OC(CO)C(O)C(O)C3O)CC[C@]3(C)C(=CCC4[C@@]5(C)C[C@@H](O)[C@H](OC6OC(C(=O)O)C(O)C(O)C6O)C(C)(C)C5CC[C@]43C)[C@@H]2C1 (stereo partly drawn)
inactive: Potency [1] | activity change, negative = viability loss [2] -7.32% [at 9.23 µM] | activity change, negative = cell killing [3] -10.4% [at 9.23 µM]

CC1(C)CC[C@]2(C(=O)O)CC[C@]3(C)C(=CCC4[C@@]5(C)CC[C@H](O)C(C)(C)C5CC[C@]43C)C2C1 (stereo partly drawn)
inactive: Potency [1] | Potency [2] | Potency [3]

C/C=C1/[C@H](O[C@@H]2O[C@H](CO)[C@@H](O)[C@H](O)[C@H]2O)OC=C(C(=O)OC)[C@H]1CC(=O)OCCc1ccc(O)c(O)c1
inactive: Potency [1] | Potency [2] | Potency [3]

COc1ccc(CCC(=O)O)c(O[C@@H]2O[C@H](CO)[C@@H](O)[C@H](O)[C@H]2O)c1
inactive: Potency [1] | Potency [2] | Potency [3]

C/C=C1\[C@H](O[C@@H]2O[C@H](CO)[C@@H](O)[C@H](O)[C@H]2O)OC=C(C(=O)O)[C@H]1CC(=O)OCCc1ccc(O)cc1
inactive: Potency [1] | Potency [2] | Potency [3]

C=C1[C@H](OC(C)=O)[C@H]2[C@@H](OC(C)=O)C(C)C[C@]2(OC(C)=O)C(=O)[C@H](C)/C=C/C(C)(C)C(=O)[C@H](OC(=O)C(C)C)[C@H]1OC(C)=O (stereo partly drawn)
inactive: Potency [1] | Potency [2] | Potency [3]

CC(=O)OC1CCC2(C)C(CCC3(C)C2CC=C2C4CC(C)(C)CCC4(C)CCC23C)C1(C)C(=O)O (stereo not drawn)
inactive: Potency [1] | Potency [2] | Potency [3]

CC(=O)c1[nH]cc(CCC(=O)O)c1CC(=O)O
inactive: Potency [1] | Potency [2] | Potency [3]

C=CC(C)(CC/C=C(\C)C(=O)OC)OC1OC(COC(=O)CC(C)(O)CC(=O)O)C(O)C(O)C1O (stereo not drawn)
inactive: Potency [1] | Potency [2] | Potency [3]

O=C(O)c1ccncc1Nc1nn(CCN2CCC(F)(F)CC2)c2ccc(F)cc12
inactive: Potency [1] | Potency [2] | Potency [3]

CC1(C)O[C@H]2CC(=O)OC[C@@]23C1=C(O)C(=O)[C@]1(C)C3CC[C@@]2(C)[C@H](c3ccoc3)OC(=O)[C@H]3O[C@]321 (stereo partly drawn)
inactive: Potency [1] | Potency [2] | Potency [3]

C/C=C/C=C/C=C/C(=O)O[C@@H]1[C@@H](OC)C2=C(C(=O)N(C(CCC(=O)O)C(=O)O)C2)[C@@]2(C)CCCC(C)(C)[C@H]12 (stereo partly drawn)
inactive: Potency [1] | Potency [2] | Potency [3]

C/C=C(/C)C(=O)OC1C(OC(C)=O)C23C(O)OC4(CCC5C6(C)CCC(OC7OC(C(=O)O)C(O)C(OC8OC(CO)C(O)C(O)C8OC8OC(C)C(O)C(O)C8OC8OCC(O)C(O)C8O)C7OC7OC(CO)C(O)C(O)C7O)C(C)(C)C6CCC5(C)C4(C)CC2OC(C)=O)C3CC1(C)C (stereo not drawn)
inactive: activity change, negative = inhibition [1] 3.17% [at 12.4 µM] | activity change, negative = viability loss [2] 4.87% [at 9.23 µM] | activity change, negative = cell killing [3] 3.76% [at 9.23 µM]
